Assay [1] is described as follows: binders of probe aFSTL3 on microarray, primary screen, stem cell growth factor project, biochemical, small-molecule microarray, fluorescence 635/667 (AID 1064).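 Note: measures binding of the biotinylated anti-FSTL3 antibody to printed compounds.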 Conditions: higher = more signal.
Assay [2] is described as follows: binders from COS7 lysate, DM2A8 probe, primary screen, torsin A project, cell lysate, small-molecule microarray, fluorescence 635/667 (AID 1065). Conditions: higher = more signal, COS7 lysate expressing mutant human TOR1A.
Assay [3] can be described thus: binders of probe aFGF2 on microarray, primary screen, stem cell growth factor project, biochemical, small-molecule microarray, fluorescence 635/667 (AID 1067).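 Note: measures binding of biotinylated aFGF2 protein to printed compounds on slides; z-score merges feature fluorescence and signal-to-noise across triplicate slides.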 The conditions noted are these: higher = more signal.
A short description of assay [4]: binders of probe aFGF10 on microarray, primary screen, stem cell growth factor project, biochemical, small-molecule microarray, fluorescence 635/667 (AID 1071).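 Note: score merges 667 nm spot intensity and signal to noise from triplicate slides.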 Conditions: higher = more signal.
The target of assay [5] is Neurogenic locus notch homolog protein 2 (Homo sapiens) (UniProt Q04721). Description: Notch2 binders on small-molecule microarrays, primary screen, biochemical, small-molecule microarray, 635 nm fluorescence, stem cell growth factors (AID 1073). Conditions: Notch2 binding, higher = more signal.
For assay [6], the target named is Pro-neuregulin-1, membrane-bound isoform (Homo sapiens) (UniProt Q02297). Description: NRG1 binders on small-molecule microarrays, primary screen, psychiatric disease protein project, biochemical, small-molecule microarray, fluorescence 635/667 (AID 1075).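 Note: score combines 667 nm spot fluorescence with signal to noise.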 Conditions: NRG1 binding, 635 nm fluorescence, higher = more signal.
The subject of assay [7] is Neuregulin-1 EGF-like domain. Description: binders of neuregulin-1 EGF-like domain, primary screen, biochemical, small-molecule microarray, 635 nm fluorescence (AID 1081).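 Note: binding of the protein to compounds printed on small-molecule microarray slides.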 Conditions: small-molecule microarray binding, higher = more signal.
Assay [8] is described as follows: FRG1 promoter luciferase signal modulators, primary screen, FRG1 inhibition for FSHD, cell-based, C2C12 myotubes, firefly/Renilla luciferase, luminescence (AID 1084). Conditions: higher = more signal, called active from +8 up or from −8 down.
The nature of assay [9]: binders of probe aFST on microarray, primary screen, stem cell growth factor project, biochemical, small-molecule microarray, fluorescence 635/667 (AID 1086).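 Note: score merges 667 nm fluorescence with signal-to-noise of each printed compound spot.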 The conditions noted are these: higher = more signal.
The nature of assay [10]: binders of probe aHhip on microarray, primary screen, stem cell growth factor project, biochemical, small-molecule microarray, fluorescence 635/667 (AID 1087).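 Note: score merges spot fluorescence at 667nm with spot signal to noise ratio.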 Conditions: higher = more signal.
Assay [11] concerns PRMT1 (protein arginine N-methyltransferase 1). Description: PRMT1 binders on small-molecule microarrays, primary screen, biochemical, small-molecule microarray, 635 nm fluorescence (AID 1088).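 Note: binding of Prmt1 protein to compounds spotted on small-molecule microarray slides.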 The conditions noted are these: small-molecule microarray binding, higher = more signal.
The nature of assay [12]: yeast growth modulation, basal conditions, primary screen, YJM789 clinical isolate, OD600, 24 h (AID 1089).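 Note: growth of clinical yeast isolate S. cerevisiae YJM 789 seeded 1000 cells per well; test concentration not given here.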 Conditions: S. cerevisiae YJM789 growth, higher = more signal, called active from +8 up or from −8 down.
Assay [13] is described as follows: fission yeast growth modulation, primary screen, strain 972, OD600, 24 h, no modulator (AID 1090).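 Note: basal condition with compound alone and no growth modifier present; test concentration not given here.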 Conditions: S. pombe 972 growth, higher = more signal, called active from +8 up or from −8 down.
A short description of assay [14]: S. cerevisiae growth modulation with rapamycin, primary screen, strain BY4716, OD600, 96 h (AID 1091). Note: test concentration not given here. The conditions noted are these: higher = more signal, called active from +8 up or from −8 down.
Assay [15] deals with Torsin-1A-interacting protein 2 (Homo sapiens) (UniProt Q8NFQ8). Description: LULL1 binders on small-molecule microarray, primary screen, cell lysate, human LULL1 lysate, 635/667 nm fluorescence (AID 1092).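 Note: score merges per-feature 667 nm fluorescence with signal-to-noise.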 Conditions: hLULL1 lysate binding, 635 nm fluorescence, higher = more signal.
Assay [16] in a line: E. coli growth modulation, two-sided OD650, primary screen, E. coli filamentation project, strain DRC41, 24 h (AID 1093).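 Note: MC1000 strain lacking acrAB efflux and sulA so SOS filamentation is blocked; test concentration not given here.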 Conditions: OD650, 24 h, higher = more signal, called active from +8 up or from −8 down.
The nature of assay [17]: small-molecule microarray binders of probe aLefty2, primary screen, biochemical, biotinylated probe, 635/667 nm fluorescence (AID 1094).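 Note: score merges spot fluorescence near 667 nm with spot signal-to-noise ratio.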 Conditions: higher = more signal.
The test system of assay [18] is Noggin (protein binding on small-molecule microarray). Description: Noggin binders on small-molecule microarray, primary screen, biochemical, 635/667 nm fluorescence (AID 1095).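 Note: score merges 667 nm feature fluorescence with signal to noise over triplicate slides.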 The conditions noted are these: 635 nm fluorescence, higher = more signal.
Assay [19] has as its target Neurogenic locus notch homolog protein 3 (Homo sapiens) (UniProt Q9UM47). Description: NOTCH3 binders on small-molecule microarray, primary screen, biochemical, 635/667 nm fluorescence (AID 1096). The conditions noted are these: NOTCH3 binding, 635 nm fluorescence, higher = more signal.
Assay [20] is described as follows: small-molecule microarray binders of probe aEGFR, primary screen, biochemical, biotinylated probe, 635/667 nm fluorescence (AID 1097).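 Note: probe is a biotinylated anti-EGFR antibody binding compounds printed on slides; score combines fluorescence near 667 nm and signal to noise of each spot.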 The conditions noted are these: higher = more signal.

The structures appear in SMILES notation. Activity calls are given as the source filed them.

Pro-neuregulin-1, membrane-bound isoform (Homo sapiens), sequence (Q02297 whole entry, looked up, the tested form may be a part, canonical isoform): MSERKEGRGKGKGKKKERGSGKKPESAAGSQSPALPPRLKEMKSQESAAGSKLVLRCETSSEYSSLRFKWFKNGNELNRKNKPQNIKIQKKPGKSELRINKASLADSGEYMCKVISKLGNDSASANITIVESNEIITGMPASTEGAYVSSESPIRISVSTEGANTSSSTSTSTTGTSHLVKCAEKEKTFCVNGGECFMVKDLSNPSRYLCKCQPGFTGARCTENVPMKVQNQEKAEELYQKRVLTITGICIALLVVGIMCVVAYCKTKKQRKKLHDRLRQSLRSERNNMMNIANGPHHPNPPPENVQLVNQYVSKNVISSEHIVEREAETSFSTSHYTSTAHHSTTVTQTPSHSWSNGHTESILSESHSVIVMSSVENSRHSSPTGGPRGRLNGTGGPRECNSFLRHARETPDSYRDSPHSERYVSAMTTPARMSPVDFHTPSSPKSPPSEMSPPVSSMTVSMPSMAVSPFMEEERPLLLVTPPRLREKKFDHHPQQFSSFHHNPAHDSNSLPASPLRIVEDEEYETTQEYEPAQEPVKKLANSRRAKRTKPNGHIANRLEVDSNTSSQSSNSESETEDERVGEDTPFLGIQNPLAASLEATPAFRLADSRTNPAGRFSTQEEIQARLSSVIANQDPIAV
Torsin-1A-interacting protein 2 (Homo sapiens), sequence (Q8NFQ8 whole entry, looked up): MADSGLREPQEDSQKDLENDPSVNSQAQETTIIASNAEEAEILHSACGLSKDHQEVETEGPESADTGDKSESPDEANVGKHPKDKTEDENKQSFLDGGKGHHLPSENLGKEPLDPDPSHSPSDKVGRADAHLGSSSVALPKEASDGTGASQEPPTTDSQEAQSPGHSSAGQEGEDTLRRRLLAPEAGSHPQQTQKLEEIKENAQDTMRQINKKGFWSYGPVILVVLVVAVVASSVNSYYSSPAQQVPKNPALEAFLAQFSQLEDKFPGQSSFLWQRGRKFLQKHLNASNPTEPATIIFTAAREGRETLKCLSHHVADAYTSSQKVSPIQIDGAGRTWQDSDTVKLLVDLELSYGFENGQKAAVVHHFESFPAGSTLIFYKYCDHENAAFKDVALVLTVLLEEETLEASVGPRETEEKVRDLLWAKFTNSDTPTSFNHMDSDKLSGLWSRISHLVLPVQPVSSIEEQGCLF
Neurogenic locus notch homolog protein 2 (Homo sapiens), sequence (Q04721 whole entry, looked up, canonical isoform): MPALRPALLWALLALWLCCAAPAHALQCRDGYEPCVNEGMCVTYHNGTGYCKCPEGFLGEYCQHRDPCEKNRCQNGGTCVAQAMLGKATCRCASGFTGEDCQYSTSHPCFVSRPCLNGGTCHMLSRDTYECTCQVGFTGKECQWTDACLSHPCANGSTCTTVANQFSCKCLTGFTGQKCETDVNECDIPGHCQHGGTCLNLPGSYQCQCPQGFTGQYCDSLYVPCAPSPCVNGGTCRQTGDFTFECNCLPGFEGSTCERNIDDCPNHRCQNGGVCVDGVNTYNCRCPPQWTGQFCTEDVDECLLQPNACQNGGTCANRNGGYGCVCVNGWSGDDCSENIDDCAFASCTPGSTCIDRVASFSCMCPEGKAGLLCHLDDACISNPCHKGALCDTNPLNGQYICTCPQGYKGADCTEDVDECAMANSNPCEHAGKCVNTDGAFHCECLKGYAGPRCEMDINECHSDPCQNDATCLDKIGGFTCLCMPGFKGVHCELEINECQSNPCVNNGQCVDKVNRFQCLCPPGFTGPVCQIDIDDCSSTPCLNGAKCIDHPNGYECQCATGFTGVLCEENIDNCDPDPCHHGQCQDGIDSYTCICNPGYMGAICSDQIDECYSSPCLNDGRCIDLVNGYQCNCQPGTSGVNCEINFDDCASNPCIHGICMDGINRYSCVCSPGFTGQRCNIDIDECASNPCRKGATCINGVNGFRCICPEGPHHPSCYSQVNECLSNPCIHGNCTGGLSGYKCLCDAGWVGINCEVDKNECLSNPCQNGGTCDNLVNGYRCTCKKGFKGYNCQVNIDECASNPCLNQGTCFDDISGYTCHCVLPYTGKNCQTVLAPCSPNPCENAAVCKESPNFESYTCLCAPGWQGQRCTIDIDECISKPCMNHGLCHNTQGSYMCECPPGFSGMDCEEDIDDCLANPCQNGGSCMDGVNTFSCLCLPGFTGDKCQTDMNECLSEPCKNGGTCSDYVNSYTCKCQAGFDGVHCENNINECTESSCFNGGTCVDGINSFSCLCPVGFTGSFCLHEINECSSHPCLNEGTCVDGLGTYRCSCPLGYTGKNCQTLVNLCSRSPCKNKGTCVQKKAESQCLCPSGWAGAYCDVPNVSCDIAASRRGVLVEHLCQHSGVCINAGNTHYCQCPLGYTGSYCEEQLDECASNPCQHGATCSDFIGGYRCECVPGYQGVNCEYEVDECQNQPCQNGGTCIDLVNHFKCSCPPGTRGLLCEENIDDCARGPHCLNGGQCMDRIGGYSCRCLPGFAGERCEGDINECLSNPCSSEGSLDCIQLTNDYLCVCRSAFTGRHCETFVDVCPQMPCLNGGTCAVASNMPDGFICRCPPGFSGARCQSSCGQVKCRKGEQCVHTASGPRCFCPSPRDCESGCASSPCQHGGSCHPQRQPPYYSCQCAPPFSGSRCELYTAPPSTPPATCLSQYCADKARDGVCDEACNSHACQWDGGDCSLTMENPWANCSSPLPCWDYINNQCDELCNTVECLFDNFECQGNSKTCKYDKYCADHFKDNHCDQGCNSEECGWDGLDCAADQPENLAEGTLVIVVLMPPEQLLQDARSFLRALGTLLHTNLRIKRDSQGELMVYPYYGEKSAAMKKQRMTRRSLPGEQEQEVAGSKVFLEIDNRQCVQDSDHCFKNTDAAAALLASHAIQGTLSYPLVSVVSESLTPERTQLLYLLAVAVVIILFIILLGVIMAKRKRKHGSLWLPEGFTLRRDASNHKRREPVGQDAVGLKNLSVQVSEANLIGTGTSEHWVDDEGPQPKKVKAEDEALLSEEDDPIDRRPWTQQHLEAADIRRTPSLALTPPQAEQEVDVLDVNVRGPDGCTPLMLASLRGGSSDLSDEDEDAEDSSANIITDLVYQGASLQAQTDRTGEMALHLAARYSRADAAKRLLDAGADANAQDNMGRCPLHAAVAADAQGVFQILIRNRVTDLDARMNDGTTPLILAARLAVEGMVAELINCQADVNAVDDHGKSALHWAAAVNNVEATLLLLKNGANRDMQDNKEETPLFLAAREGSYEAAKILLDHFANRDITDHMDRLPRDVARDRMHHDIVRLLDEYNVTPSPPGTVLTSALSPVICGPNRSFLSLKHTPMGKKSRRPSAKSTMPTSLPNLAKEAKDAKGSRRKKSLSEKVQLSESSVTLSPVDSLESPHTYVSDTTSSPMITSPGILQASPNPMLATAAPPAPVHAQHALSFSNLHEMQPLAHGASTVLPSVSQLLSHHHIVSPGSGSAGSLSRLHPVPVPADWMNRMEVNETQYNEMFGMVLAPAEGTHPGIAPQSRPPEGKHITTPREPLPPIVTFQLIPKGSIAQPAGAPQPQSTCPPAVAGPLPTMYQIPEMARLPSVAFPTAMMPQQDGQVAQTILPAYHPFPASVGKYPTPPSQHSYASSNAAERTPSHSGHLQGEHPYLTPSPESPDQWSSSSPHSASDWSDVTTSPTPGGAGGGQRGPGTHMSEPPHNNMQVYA

`C=CCOc1ccc([C@@H]2CC=C(C(=O)OCC)[C@H](c3cccc(Br)c3)N2S(=O)(=O)c2ccc(C)cc2)cc1`: the composite z-score in [1] was 0.474; in [2] it was -0.229; in assay [3], -0.0901; in assay [4] it was -0.0763; in assay [5], -0.672; in [6] it was 0.866. Also, the composite z-score in [7] is 0.0455; in [9], 0.176; in assay [10], -0.3; in [11], -0.227; in assay [15] it was 0.652; in [17], 0.049. Besides, the values for the composite z-score in assay [18], in [19] and in [20] were -0.351, -0.32 and -0.0456, respectively. Moreover, the z-score was -4.03 (inactive) in assay [8]; -2.1 (inactive) in [12]; -0.493 (inactive) in assay [13]; 0.196 (inactive) in assay [14]; -0.372 (inactive) in assay [16].
On to `O=C1O[C@H](c2ccccc2)[C@H](c2ccccc2)N2[C@H]1[C@@H](C(=O)N1CCCCCCC1)[C@]1(C(=O)Nc3ccc(C#CCCO)cc31)[C@H]2c1ccc(OCCO)cc1`, for which the composite z-score in assay [1] was determined as 3.51; in [2], 2.79; in [3] it was 0.972; in assay [4], 1.49; in assay [5], 1.76; in assay [6] it was 2.84. Also, the composite z-score was found to be 1.35 in [7]; 3.33 in assay [9]; 2.53 in [10]; 1.56 in [11]; 5.06 in [15]; 1.6 in assay [17]. Also, the values for the composite z-score in [18], in assay [19] and in assay [20] were 2.36, 1.01 and 1.28, respectively. Moreover, the z-score in assay [8] is -0.409 (inactive); in [12], 1.55 (inactive); in assay [13], -0.0863 (inactive); in [14] it was 3.73 (inactive); in [16], 0.669 (inactive).
Take `COCCOC(=O)N1C(=O)[C@@]2(c3cc(C#Cc4ccc(OC)cc4)ccc31)[C@H](C(=O)N1CCc3cc(OC)c(OC)cc3C1)[C@H]1C(=O)O[C@H](c3ccccc3)[C@H](c3ccccc3)N1[C@@H]2c1ccc(OCCO)cc1`: the composite z-score in assay [1] is -0.172; in assay [2], 0.454; in assay [3] it was -0.0567; in assay [4] it was 0.452; in assay [5], 1.22; in assay [6], 0.62. The composite z-score is 1.16 in [7]; 0.0478 in assay [9]; 0.0623 in assay [10]; 1.33 in assay [11]; 1.32 in [15]; -0.104 in assay [17]. The composite z-score in assay [18] came out at 1.22; in assay [19] it was 1.15; in assay [20] it was 0.0343. The z-score is 1.36 (inactive) in assay [8]; 2.2 (inactive) in [12]; 1.36 (inactive) in assay [13]; 5.75 (inactive) in [14]; 0.816 (inactive) in [16].
Consider `Cc1ccc(S[C@]2(C(=O)NCCN3CCOCC3)CC(=O)N(C3Cc4ccccc4C3)[C@@H]2c2ccc(CO)cc2)cc1`, for which the composite z-score is -0.108 in assay [1]; 1.32 in assay [2]; -0.0825 in [3]; -0.168 in assay [4]; -0.746 in [5]; 1.72 in assay [6]. In addition, the composite z-score is 1.27 in assay [7]; 0 in assay [9]; -0.0994 in [10]; 1.42 in assay [11]; 2.77 in assay [15]; -0.0928 in assay [17]. Also, the results for the composite z-score in [18], in assay [19] and in assay [20] were -1.11, -0.521 and -0.222, respectively. In addition, the z-score was -0.611 (inactive) in [8]; -0.432 (inactive) in [12]; -0.291 (inactive) in [13]; -0.0611 (inactive) in assay [14]; 0.7 (inactive) in assay [16].
As for `O=C(C=C(CC(O)c1cccc(Cl)c1)OCCF)OCCF` (stereo not given), the composite z-score in [1] was 0.876; in assay [2], -0.824; in assay [3], -0.154; in assay [4], -0.694; in assay [5] it was -1.02; in assay [6], -0.0066. For the same compound, the composite z-score is -0.19 in assay [7]; 0.0462 in [9]; 0.0596 in [10]; -1.87 in assay [11]; 0.0714 in [15]; -0.166 in [17]. Moreover, the figures for the composite z-score in [18], in assay [19] and in [20] were -1.22, -1.11 and -0.128, respectively. In addition, the z-score is -4.54 (inactive) in [8]; -2.44 (inactive) in [12]; 0.291 (inactive) in [13]; -0.582 (inactive) in assay [14]; -0.106 (inactive) in assay [16].
For `CN(C)C(=O)[C@]1(Cc2ccccc2N=[N+]=[N-])N=C(c2ccc(OCCCO)cc2)O[C@@H]1c1ccccc1CN=[N+]=[N-]`, the composite z-score in assay [1] is -0.144; in [2] it was 0.937; in assay [3] it was 0.122; in assay [4], 0.794; in assay [5] it was 1.51; in assay [6], 1.8. For the same compound, the composite z-score is 1.19 in [7]; 0.745 in assay [9]; -0.0994 in [10]; 1.5 in [11]; 3.51 in assay [15]; 0.0262 in [17]. Besides, the composite z-score is 0.821 in assay [18], 1.02 in assay [19] and -0.0509 in assay [20]. The z-score is 0.643 (inactive) in assay [8]; -2.13 (inactive) in [12]; -0.393 (inactive) in assay [13]; 0.545 (inactive) in assay [14]; 0.35 (inactive) in assay [16].
